# Laboratory results published in ChEMBL document CHEMBL1961873, “Compounds: GSK PKIS; Assays: Nanosyn kinase panel” (2012).
# Experiments:
# [1] = molecular target: Protein kinase C gamma type (Homo sapiens) (UniProt P05129); conditions: at 1 µM;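 note: each value is an averaged percent inhibition of the enzyme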
# [2] = molecular target: T1, Protein kinase C iota type (Homo sapiens) (UniProt P41743); conditions: at 0.1 µM
# T1 sequence (whole entry): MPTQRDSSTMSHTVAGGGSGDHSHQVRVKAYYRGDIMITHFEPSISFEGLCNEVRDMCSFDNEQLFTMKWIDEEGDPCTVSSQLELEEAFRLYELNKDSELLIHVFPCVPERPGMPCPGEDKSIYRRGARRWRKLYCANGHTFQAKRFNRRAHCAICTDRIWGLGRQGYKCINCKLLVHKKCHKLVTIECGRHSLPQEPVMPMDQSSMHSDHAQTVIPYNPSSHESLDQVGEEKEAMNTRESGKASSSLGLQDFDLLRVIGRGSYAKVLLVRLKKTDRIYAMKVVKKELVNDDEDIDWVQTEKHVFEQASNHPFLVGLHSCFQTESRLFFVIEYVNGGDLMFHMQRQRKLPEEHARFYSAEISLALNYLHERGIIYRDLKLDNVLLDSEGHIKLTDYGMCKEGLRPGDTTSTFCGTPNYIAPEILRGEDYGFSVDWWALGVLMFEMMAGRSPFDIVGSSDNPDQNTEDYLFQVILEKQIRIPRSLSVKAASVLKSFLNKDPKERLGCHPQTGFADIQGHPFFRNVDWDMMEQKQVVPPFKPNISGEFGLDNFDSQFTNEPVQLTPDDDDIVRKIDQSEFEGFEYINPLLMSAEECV
# [3] = molecular target: T1, Protein kinase C iota type (Homo sapiens); conditions: at 1 µM
# [4] = molecular target: Protein kinase C theta type (Homo sapiens) (UniProt Q04759); conditions: at 0.1 µM
# [5] = molecular target: Protein kinase C theta type (Homo sapiens) (UniProt Q04759); conditions: at 1 µM
# [6] = molecular target: Protein kinase C beta type (Homo sapiens) (UniProt P05771); conditions: at 0.1 µM
# [7] = molecular target: Protein kinase C beta type (Homo sapiens) (UniProt P05771); conditions: at 1 µM
# [8] = molecular target: T2, Serine/threonine-protein kinase D1 (Homo sapiens) (UniProt Q15139); conditions: at 0.1 µM
# T2 sequence (whole entry): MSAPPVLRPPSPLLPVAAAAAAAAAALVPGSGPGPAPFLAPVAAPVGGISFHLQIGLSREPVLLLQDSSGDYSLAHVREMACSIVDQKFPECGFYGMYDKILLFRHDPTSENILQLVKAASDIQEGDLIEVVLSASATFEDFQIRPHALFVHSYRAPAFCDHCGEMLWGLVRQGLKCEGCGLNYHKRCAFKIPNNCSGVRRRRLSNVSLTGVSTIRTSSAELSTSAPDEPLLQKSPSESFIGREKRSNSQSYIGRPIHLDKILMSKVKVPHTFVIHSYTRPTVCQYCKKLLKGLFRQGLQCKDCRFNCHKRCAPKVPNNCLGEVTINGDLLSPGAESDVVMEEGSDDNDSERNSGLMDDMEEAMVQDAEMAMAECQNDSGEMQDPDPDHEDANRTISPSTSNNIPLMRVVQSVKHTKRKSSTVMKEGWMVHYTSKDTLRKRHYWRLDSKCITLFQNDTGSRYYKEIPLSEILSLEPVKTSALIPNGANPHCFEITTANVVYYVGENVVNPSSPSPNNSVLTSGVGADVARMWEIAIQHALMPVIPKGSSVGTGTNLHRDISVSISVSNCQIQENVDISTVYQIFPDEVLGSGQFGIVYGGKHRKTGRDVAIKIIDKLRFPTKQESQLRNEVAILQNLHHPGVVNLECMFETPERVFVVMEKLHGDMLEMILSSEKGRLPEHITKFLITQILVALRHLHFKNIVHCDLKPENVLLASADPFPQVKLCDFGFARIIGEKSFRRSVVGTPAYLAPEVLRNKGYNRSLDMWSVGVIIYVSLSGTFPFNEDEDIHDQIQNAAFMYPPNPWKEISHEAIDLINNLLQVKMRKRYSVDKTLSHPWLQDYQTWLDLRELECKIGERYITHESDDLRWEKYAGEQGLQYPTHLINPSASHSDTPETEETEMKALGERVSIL
# [9] = molecular target: T2, Serine/threonine-protein kinase D1 (Homo sapiens); conditions: at 1 µM
# [10] = molecular target: T3, Serine/threonine-protein kinase D2 (Homo sapiens) (UniProt Q9BZL6); conditions: at 0.1 µM
# T3 sequence (whole entry): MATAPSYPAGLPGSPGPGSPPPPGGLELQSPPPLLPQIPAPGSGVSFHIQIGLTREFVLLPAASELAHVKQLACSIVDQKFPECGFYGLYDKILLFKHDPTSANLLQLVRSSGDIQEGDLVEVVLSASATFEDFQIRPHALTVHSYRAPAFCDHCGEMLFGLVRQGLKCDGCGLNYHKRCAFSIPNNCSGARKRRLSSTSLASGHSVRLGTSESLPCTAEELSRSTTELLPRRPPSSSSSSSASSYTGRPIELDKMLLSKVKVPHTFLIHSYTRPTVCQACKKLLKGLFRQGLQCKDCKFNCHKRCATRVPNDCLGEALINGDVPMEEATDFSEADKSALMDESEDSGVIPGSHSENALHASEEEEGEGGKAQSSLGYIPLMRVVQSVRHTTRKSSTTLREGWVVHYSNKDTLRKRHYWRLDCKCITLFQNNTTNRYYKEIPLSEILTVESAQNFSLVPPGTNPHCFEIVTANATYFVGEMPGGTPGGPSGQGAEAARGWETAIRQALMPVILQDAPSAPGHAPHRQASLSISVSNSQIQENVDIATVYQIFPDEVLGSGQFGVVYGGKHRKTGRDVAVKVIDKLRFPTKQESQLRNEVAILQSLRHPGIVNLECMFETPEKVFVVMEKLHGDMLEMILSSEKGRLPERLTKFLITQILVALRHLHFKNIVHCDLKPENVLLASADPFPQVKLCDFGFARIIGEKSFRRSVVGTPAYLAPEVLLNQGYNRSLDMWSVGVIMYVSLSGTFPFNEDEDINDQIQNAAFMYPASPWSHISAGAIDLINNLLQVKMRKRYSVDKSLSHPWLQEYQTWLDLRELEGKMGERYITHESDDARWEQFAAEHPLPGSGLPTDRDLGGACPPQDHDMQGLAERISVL
# [11] = molecular target: T3, Serine/threonine-protein kinase D2 (Homo sapiens); conditions: at 1 µM
# [12] = molecular target: T4, Serine/threonine-protein kinase D3 (Homo sapiens) (UniProt O94806); conditions: at 0.1 µM
# T4 sequence (whole entry): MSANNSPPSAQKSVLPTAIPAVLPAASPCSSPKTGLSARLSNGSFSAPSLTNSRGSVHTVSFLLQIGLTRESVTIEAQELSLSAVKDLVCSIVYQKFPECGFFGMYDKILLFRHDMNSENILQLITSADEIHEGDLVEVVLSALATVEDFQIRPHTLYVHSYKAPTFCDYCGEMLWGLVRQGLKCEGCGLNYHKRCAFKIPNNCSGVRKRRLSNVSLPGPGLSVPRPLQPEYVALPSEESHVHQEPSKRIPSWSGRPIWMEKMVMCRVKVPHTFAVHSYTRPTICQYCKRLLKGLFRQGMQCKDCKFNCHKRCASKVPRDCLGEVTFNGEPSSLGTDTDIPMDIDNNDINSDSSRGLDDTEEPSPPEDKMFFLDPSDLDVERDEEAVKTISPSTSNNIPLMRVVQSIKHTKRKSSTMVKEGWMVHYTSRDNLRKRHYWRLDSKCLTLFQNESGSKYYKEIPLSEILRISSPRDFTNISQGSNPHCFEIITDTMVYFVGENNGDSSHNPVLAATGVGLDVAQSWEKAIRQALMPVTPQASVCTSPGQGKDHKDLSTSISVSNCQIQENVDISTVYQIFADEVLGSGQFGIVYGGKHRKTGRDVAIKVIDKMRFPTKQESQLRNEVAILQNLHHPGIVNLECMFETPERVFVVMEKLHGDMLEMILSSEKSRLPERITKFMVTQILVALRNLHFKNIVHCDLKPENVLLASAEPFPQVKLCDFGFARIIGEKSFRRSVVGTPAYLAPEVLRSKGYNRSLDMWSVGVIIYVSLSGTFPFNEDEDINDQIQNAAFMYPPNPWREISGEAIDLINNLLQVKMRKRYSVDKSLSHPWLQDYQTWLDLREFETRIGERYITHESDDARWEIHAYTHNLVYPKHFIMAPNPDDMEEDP
# [13] = molecular target: T4, Serine/threonine-protein kinase D3 (Homo sapiens); conditions: at 1 µM
# [14] = molecular target: T5, cGMP-dependent protein kinase 1 (Homo sapiens) (UniProt Q13976); conditions: at 0.1 µM
# T5 sequence (whole entry): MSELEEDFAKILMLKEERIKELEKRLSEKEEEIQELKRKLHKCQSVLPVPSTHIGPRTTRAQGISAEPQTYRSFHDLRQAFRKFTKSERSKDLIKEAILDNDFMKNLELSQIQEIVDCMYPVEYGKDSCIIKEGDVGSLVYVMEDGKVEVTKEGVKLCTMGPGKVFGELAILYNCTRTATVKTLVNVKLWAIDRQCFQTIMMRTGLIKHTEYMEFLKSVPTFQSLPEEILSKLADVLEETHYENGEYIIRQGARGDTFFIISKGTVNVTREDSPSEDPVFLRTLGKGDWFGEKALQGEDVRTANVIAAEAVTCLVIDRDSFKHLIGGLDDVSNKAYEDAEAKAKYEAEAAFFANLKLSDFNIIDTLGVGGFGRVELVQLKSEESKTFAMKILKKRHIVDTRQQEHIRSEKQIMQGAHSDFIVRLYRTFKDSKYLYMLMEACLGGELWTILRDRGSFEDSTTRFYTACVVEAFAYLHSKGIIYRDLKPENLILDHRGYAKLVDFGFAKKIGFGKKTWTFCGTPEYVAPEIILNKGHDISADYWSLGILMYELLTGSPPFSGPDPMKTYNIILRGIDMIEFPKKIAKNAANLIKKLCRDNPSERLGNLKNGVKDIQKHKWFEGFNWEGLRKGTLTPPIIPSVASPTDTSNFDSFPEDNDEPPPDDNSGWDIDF
# [15] = molecular target: T5, cGMP-dependent protein kinase 1 (Homo sapiens); conditions: at 1 µM
# [16] = molecular target: T6, cGMP-dependent protein kinase 2 (Homo sapiens) (UniProt Q13237); conditions: at 0.1 µM
# T6 sequence (whole entry): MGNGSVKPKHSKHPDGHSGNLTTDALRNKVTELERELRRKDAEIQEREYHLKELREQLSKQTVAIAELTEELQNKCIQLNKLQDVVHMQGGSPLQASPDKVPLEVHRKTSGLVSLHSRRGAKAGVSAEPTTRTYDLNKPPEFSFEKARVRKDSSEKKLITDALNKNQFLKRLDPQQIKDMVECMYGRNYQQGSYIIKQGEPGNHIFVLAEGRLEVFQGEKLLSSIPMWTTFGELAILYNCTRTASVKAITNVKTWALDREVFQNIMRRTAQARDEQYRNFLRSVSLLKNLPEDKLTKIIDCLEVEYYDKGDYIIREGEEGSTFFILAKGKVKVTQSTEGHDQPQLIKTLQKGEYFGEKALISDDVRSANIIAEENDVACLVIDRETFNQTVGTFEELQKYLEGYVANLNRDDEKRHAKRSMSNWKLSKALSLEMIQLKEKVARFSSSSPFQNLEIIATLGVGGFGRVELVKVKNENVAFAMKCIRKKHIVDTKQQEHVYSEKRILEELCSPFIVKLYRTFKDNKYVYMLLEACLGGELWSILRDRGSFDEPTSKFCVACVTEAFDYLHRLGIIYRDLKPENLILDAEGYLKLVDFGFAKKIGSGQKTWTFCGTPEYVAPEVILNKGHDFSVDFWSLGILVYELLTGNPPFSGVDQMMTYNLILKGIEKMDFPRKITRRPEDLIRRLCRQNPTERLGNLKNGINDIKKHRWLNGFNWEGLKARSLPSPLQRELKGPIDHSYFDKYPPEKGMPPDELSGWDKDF
# [17] = molecular target: T6, cGMP-dependent protein kinase 2 (Homo sapiens); conditions: at 1 µM
# [18] = molecular target: T7, cAMP-dependent protein kinase catalytic subunit PRKX (Homo sapiens) (UniProt P51817); conditions: at 0.1 µM
# T7 sequence (whole entry): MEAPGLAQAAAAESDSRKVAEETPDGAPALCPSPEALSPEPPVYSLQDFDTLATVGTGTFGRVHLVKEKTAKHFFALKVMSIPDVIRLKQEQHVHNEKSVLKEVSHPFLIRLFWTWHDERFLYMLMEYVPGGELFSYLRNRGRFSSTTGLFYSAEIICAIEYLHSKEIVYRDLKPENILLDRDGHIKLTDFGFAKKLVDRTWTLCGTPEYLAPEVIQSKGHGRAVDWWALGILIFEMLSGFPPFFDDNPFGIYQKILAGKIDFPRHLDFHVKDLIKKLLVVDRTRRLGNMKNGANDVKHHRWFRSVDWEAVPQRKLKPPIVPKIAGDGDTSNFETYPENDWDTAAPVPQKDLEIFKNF
# [19] = molecular target: T7, cAMP-dependent protein kinase catalytic subunit PRKX (Homo sapiens); conditions: at 1 µM
# [20] = molecular target: Rho-associated protein kinase 1 (Homo sapiens) (UniProt Q13464); conditions: at 0.1 µM;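 note: values are mean percent inhibition of ROCK1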
# Rho-associated protein kinase 1 (Homo sapiens), sequence (Q13464 2-1354 limits assumed): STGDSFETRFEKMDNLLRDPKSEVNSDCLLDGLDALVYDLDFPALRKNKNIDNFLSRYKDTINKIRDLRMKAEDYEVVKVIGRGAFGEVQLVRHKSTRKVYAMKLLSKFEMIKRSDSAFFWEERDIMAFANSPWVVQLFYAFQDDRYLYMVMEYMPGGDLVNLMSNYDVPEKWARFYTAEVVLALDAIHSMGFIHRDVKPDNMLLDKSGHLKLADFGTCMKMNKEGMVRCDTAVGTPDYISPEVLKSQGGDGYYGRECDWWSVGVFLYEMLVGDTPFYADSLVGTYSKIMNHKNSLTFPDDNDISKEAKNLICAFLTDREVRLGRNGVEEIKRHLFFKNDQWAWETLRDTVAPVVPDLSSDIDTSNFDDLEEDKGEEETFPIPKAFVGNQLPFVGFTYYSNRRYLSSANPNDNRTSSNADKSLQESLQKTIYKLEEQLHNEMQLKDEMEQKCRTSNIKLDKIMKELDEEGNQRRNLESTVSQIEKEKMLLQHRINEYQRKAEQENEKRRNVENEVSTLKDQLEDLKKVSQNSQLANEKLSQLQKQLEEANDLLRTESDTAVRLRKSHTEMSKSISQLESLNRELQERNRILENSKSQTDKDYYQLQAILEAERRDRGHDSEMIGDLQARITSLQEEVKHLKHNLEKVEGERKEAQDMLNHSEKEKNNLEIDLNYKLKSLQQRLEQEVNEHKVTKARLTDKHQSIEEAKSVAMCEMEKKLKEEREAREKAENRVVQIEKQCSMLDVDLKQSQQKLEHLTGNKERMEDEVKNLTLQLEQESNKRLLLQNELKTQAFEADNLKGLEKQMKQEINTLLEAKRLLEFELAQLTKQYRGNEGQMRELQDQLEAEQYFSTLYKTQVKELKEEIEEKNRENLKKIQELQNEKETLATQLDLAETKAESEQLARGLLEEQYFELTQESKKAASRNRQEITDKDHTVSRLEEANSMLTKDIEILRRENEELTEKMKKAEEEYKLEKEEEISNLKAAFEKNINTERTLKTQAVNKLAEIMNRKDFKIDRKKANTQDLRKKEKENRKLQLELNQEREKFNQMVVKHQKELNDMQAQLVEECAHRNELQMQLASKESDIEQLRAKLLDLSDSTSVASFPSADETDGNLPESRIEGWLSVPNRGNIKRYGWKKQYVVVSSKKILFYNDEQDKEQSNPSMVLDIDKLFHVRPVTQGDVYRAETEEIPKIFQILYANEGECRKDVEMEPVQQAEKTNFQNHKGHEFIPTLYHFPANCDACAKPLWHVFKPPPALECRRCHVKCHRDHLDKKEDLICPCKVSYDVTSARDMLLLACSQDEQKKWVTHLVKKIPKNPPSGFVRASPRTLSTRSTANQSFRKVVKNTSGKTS
# Protein kinase C beta type (Homo sapiens), sequence (P05771 2-671 limits assumed): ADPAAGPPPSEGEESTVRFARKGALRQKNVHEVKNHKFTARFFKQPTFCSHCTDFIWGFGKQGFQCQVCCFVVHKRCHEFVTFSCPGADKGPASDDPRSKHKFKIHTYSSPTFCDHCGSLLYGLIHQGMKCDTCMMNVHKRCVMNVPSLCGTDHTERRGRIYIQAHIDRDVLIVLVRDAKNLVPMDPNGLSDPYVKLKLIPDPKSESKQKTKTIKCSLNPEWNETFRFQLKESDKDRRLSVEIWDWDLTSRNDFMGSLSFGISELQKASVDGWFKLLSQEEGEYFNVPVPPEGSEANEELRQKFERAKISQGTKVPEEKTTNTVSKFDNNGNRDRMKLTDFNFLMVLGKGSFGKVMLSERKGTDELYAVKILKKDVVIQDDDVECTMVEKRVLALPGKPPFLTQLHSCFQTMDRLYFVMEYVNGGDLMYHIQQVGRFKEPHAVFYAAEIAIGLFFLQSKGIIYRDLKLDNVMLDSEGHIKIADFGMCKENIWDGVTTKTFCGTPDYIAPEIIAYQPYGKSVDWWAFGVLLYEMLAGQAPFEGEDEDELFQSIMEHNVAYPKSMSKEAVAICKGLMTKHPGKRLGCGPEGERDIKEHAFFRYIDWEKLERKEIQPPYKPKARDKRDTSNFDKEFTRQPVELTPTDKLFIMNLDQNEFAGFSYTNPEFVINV
# Protein kinase C theta type (Homo sapiens), sequence (Q04759 whole entry, looked up): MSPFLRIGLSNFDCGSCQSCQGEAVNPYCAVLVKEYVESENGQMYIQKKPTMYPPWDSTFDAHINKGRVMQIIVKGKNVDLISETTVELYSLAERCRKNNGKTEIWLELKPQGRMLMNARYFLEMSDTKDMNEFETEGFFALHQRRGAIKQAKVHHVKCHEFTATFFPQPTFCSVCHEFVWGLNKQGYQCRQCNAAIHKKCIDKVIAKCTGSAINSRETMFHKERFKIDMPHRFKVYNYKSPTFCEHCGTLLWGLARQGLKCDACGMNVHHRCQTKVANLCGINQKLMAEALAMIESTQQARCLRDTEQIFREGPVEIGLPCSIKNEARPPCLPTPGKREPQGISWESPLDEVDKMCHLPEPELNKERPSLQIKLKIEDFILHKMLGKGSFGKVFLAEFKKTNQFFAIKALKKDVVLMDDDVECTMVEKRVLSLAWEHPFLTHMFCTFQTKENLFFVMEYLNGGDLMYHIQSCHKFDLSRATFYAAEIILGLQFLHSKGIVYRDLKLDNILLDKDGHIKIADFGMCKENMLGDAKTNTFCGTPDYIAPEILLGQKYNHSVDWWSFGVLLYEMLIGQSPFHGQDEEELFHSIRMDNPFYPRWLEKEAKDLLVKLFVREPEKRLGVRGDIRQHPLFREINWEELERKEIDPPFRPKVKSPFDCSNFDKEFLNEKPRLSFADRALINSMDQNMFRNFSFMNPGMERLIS
Compound,inhibition [1],inhibition [2],inhibition [3],inhibition [4],inhibition [5],inhibition [6],inhibition [7],inhibition [8],inhibition [9],inhibition [10],inhibition [11],inhibition [12],inhibition [13],inhibition [14],inhibition [15],inhibition [16],inhibition [17],inhibition [18],inhibition [19],inhibition [20]
COC(=O)Nc1nc2cc(Oc3ccc(NC(=O)Nc4cccc(Br)c4)cc3)ccc2[nH]1,0.29%,1.23%,0.06%,1.7%,1.69%,0.71%,2.06%,2.15%,4.31%,4.58%,4.58%,2.07%,3.88%,1.83%,2.02%,0.8%,2.14%,1.95%,1.14%,2.54%
COc1cc2ncnc(Nc3ccc4c(cnn4Cc4ccccc4)c3)c2cc1OC,2.04%,0.72%,0.48%,0.78%,0.99%,0.94%,0.88%,2.89%,5.2%,2.96%,3%,2.69%,4.17%,1.58%,1.78%,1.02%,0.7%,1.5%,1.55%,2.33%
NS(=O)(=O)c1cccc(-c2cc3ccncc3cc2OCc2ccccc2)c1,4.07%,2.51%,3.39%,2.29%,1.87%,2.02%,2.23%,4.25%,7.09%,5.29%,5.47%,6.19%,6.3%,3.6%,4.53%,2.72%,5.57%,1.93%,0.54%,0.94%
